Screening data deposited in PubChem BioAssay by National Center for Advancing Translational Sciences (NCATS).
PLK1 PBD inh – PLK1 (human) polo-box domain binding inhibition; Plk1 PBD binding of FITC phosphopeptide, fluorescence polarization; 360,000 tested, 2.8% active; P53350; Potency, µM, for inactives: max response, negative = inhibition, most hits filed as inhibitors; further: potency means the concentration at half of the fitted maximal effect; series mostly up to about 57 µM; on the % scale 0 is the no-effect control and ±100 the full control effect; nearly all actives have a fitted effect of over 65% in size
Target sequence (P53350 whole entry, looked up, the tested form may be a part): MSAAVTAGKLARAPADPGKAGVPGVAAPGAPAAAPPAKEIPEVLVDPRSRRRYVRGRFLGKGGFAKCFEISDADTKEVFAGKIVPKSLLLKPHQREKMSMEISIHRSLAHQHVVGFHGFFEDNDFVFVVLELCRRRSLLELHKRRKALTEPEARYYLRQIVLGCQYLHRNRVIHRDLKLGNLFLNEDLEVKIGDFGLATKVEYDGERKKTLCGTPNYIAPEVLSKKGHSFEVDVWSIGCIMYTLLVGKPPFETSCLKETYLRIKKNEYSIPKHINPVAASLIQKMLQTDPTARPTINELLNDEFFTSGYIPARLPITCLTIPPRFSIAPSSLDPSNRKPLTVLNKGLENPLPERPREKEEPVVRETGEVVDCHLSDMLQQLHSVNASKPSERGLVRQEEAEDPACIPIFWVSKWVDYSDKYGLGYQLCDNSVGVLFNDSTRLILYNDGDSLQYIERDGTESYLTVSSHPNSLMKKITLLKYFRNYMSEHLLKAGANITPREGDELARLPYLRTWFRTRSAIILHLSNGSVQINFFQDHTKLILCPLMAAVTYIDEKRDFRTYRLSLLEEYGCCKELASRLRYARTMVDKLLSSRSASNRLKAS
BAZ2B block – BAZ2B (human) inhibition | Potency, µM (series often up to 114 µM), for inactives: top-dose activity change, negative = inhibition, hits mostly inhibitors | AlphaScreen BAZ2B-H3K14Ac peptide displacement | AID 504333 | 360,000 tested, 4.4% active | Q9UIF8; further: potency means the concentration at half of the fitted maximal effect; on the % scale 0 is the no-effect control and ±100 the full control effect; nearly all actives have a fitted effect of over 60% in size
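AlphaScreen luminescence quantifies BAZ2B engagement of H3K14Ac peptide; the protein and biotinylated peptide are both at 50 nM final, buffer PBS pH 7.4 with 0.01% Tween-20, all steps at room temperature.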
PI5P4K alpha inh – PI5P4K alpha (human) kinase inhibition. 330,000 tested, 1.2% active. PI5P4Kalpha enzyme, ADP-Glo luminescence, 60 min; hits give low values. max response, %; active means max response of -50% or lower; inconclusive means between -30% and -50%; inactive means -30% or higher; further: value at the top dose of about 77 µM; on the % scale 0 is the no-effect control and ±100 the full control effect
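ADP-Glo luminescence end-point read after a 60 min room-temperature kinase reaction of PI5P4Kalpha plus substrate, initiated with ATP at 5 microM final. Buffer: 0.038 M HEPES pH 7.4, EGTA, 0.1% CHAPS, 5% DMSO.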
JMJD2A Tudor inh – inhibitors of human JMJD2A Tudor domain; O75164; AlphaScreen JMJD2A-Tudor / H3K4me3 peptide binding; Potency, µM (doses to about 114 µM), for the others: at the top dose activity change, negative = inhibition, hits mostly inhibitors; 390,000 tested, 4.4% active; AID 504339; further: potency means the concentration at half of the fitted maximal effect; on the % scale 0 is the no-effect control and ±100 the full control effect; nearly all actives have a fitted effect of over 50% in size
G9a inh – blocks human histone lysine methyltransferase G9a | Q96KQ7 | G9a H3K9 monomethylation, AlphaScreen, 2 h | Potency, µM (top dose mostly 102 µM), for inactives: top-dose activity, negative = inhibition, most hits filed as inhibitors | 350,000 tested, 8.8% active; further: potency means the concentration at half of the fitted maximal effect; on the % scale 0 is the no-effect control and ±100 the full control effect; nearly all actives have a fitted effect of over 75% in size
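Using a bead-based AlphaScreen, monomethylated H3K9 product from 2 h room-temperature reactions (G9a 20 nM, peptide 500 nM, SAM 20 uM) was detected with 0.5 ug/mL rabbit anti-H3K9me1 antibody.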
HP1b binding inh – blocks HP1-beta chromodomain binding to methylated histone tails. AlphaScreen HP1-beta / biotin-H3K9me3 peptide binding. P83916. Potency, µM (doses to about 114 µM), without a hit: at the top dose activity change, negative = inhibition, actives largely listed as inhibitors. 390,000 tested, 0.56% active; further: potency means the concentration at half of the fitted maximal effect; nearly all actives have a fitted effect of over 70% in size
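HP1-beta protein (50 nM final) preincubated 30 min at room temperature with biotinylated H3(1-18)K9me3 peptide (50 nM) in PBS pH 7.4, 0.01% Tween-20, then compound added for 30 min. AlphaScreen streptavidin donor/nickel chelate acceptor beads (10 ug/mL final), 30 min dark, luminescence read.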
Starred values were filed as active, the others as inactive; u = inconclusive; x = no result given; [ ] = dose if it differs, or a comment. In the library only some 12% were active in any assay of this set; here they are far more common. Unless noted, the call rests on the fitted dose curve; in most records, active means well fitted curve in the direction sought with a large enough effect; inconclusive means small, poorly fitted or top-dose-only effect, or another doubt; inactive means no such curve, though single readings can be large; an effect the other way counts as inactive or inconclusive.

SMILES	PLK1 PBD inh	BAZ2B block	PI5P4K alpha inh	JMJD2A Tudor inh	G9a inh	HP1b binding inh
COc1cc(C2N(c3ccccc3)CCN2c2ccccc2)ccc1OC(C)=O	-3%	u	5	-3%	-5%[59 µM]	16%
CCCC1(C(=O)OCC)NC(c2ccc(N(C)C)cc2)C2C(=O)N(c3ccc(F)cc3)C(=O)C21 (stereo not drawn)	-5%	-38%	-1	-35%	2.5µM*	-20%
COC(=O)N/N=C/c1ccc(OC(=O)/C=C/c2ccco2)cc1	-14%	71µM*	-51*	u	x	-21%
CCCCC(CC)C(=O)Nc1ccc(S(=O)(=O)Nc2nccs2)cc1 (stereo not drawn)	-10%	-28%	0	-15%	u	1%
COc1ccccc1CNC(=O)C(=O)Nc1nccs1	-11%	-16%	2	u	u	13%
O=C(Nc1cccc(-c2cccc(Cl)c2)c1)C1CCN(Cc2ccon2)CC1	-8%	1%	-2	-28%	17%	15%
CCCCCC/C=C1\CC(C(=O)OCC)Oc2ccccc21 (stereo not drawn) (tested in a mixture with another compound)	x	x	x	x	170%	x
CCN(c1ccccc1C)S(=O)(=O)c1nnc(NC(=O)c2ccccc2C)s1	x	u	x	u	2.5µM*	-10%
Cc1ccc(NC(=O)c2cccc(N3C(=O)C4C5C=CC(C5)C4C3=O)c2)cc1C (stereo not drawn)	0%	-26%	-7	10%	-11%[0.501 µM]	33%
COC(=O)\C(C(C)=O)=C(/C=C/C=C/N(C)C)N(C)C	-13%	35µM*	0	u	u	-5%
O=[N+]([O-])c1ccc(OCCCCN2CCc3ccccc3C2)cc1	-14%	79µM*	-10	20µM*	35µM*	u
Cc1ccc(-n2c(-c3cccnc3)n[nH]c2=S)c(C)c1	-7%	4%	-3	5µM*	1.6µM*	10%
CC1CN(S(=O)(=O)c2cccc(C(=O)OCC(=O)c3cccs3)c2)CC(C)O1 (stereo not drawn)	-8%	0%	-11	-20%	-12%[59 µM]	25%
O=C(CN1CCN(CCN2C(=O)c3cccc4cccc(c34)C2=O)CC1)c1ccc(F)cc1	-17%	-6%	x	-26%	1.6µM*	31%
CN(c1ccccc1)S(=O)(=O)c1ccc(C(=O)Nc2ccncc2)cc1	-8%	-1%	-5	-22%	-7%[59 µM]	4%
COc1cccc(CNCC(=O)Nc2ccc(N3CCOCC3)cc2)c1	-2%	50µM*	9	25µM*	3.5µM*	u
C1CNCCOCCNCCN1	0%	45µM*	-2	-25%	-5%	50%
COc1ccc2[nH]c3c(c2c1)CCN1C(=O)C(CC(=O)NC/C=C(\C)CCC=C(C)C)C[C@H](C(=O)N2CCOCC2)[C@@]31CCC1CCCC1 (stereo partly drawn)	-1%	x	0	-22%	x	26%
COc1ccc(OC)c(CN2CCC(C(=O)N3CCN(c4ccccc4F)CC3)CC2)c1	-2%	u	12	1.4µM*	10µM*	u
CCc1noc(C)c1C(=O)Nc1nc(-c2ccc(OC)c(OC)c2)cs1	-9%	0%	5	-33%	u	-17%
CCn1c(-c2ccccc2)csc1=Nc1ccc(S(=O)(=O)O)cc1	-16%	-35%	-11	-32%	18µM*	-22%
COc1cc(C(=O)O)nc2ccccc12	3%	40µM*	-1	13µM*	12%[2.33 µM]	-10%
c1ccc(-c2c(-c3ccccc3)n(Cc3ccco3)c3ncnc(NCCCn4ccnc4)c23)cc1	u	32µM*	-9	45µM*	u	u
CC12CN3CC(c4ccccc4)(CN(C1)C3c1ccc(O)cc1)C2=O (stereo not drawn)	x	-12%	x	-13%	4%[59 µM]	8%
COc1ccccc1C1=Nn2c(nnc2-c2ccccc2C)SC1	x	x	x	-28%	x	x
SMILES	PLK1 PBD inh	BAZ2B block	PI5P4K alpha inh	JMJD2A Tudor inh	G9a inh	HP1b binding inh
COc1cccc(NC(=O)c2sc3ncn(CC(=O)N4CCN(c5ccccn5)CC4)c(=O)c3c2C)c1	13µM*	-24%	-27	u	20%	3%
CSc1ccc(C(=S)N2CCN(C(c3ccccc3)c3ccccc3)CC2)cc1	13µM*	-37%	-2	-31%	10µM*	-39%
COc1ccccc1NC(=O)c1c([N+](=O)[O-])cnn1C	-14%	-26%	-1	-11%	19%	41%
CC(=NO)c1ccc2c(c1)Cc1cc([N+](=O)[O-])ccc1-2	4%	x	-70*	u	x	-27%
CCOCC(=O)Nc1nnc(C2CCCCC2)s1	27µM*	7%	-6	-15%	u	-27%
Cc1ccc(S(=O)(=O)N2C[C@@H]3CCCC[C@@H]3[C@@H](C)[C@H]2CC(=O)c2ccccc2)cc1	-8%	x	2	-21%	x	18%
COc1cc(C)c(S(=O)(=O)N2CCCC2)cc1C(C)C	27µM*	0%	0	4%	24%	-12%
CSc1ccc(CNC(=O)CCn2ccc3cc(S(=O)(=O)N4CCCC4)ccc32)cc1	27µM*	u	-15	u	1%	-2%
COc1ccc(C(CC(=O)NCc2ccccc2)Sc2n[nH]c(-c3ccccc3)n2)cc1 (stereo not drawn)	1%	4%	2	-9%	1%	43%
O=C(CSc1nn(-c2ccccc2)c(=S)s1)NC(=O)NCc1ccco1	-10%	u	x	-28%	14µM*	8%
CCOC(=O)c1cc2c(c(-c3cccc(C#Cc4ccc(OC)c(OC)c4)c3)n1)[C@@H](CCO)N(S(=O)C(C)(C)C)C2 (stereo partly drawn)	-14%	x	0	x	x	x
Cc1nnc(N/N=C/c2cccc(OCc3ccc(Cl)c(Cl)c3)c2)n1N	-10%	u	8	u	10µM*	-5%
O=C(Nc1ccc(N2CCCCC2)cc1)c1ccccc1	4%	-24%	x	-28%	u	2%
O=C(CCc1ccccc1)Nc1nnc(-c2ccccn2)o1	-6%	50µM*	-7	20µM*	u	9%
S=C(c1nc2ccccc2[nH]1)N1CCOCC1	24µM*	10%	-21	-53%	1.6µM*	u
COc1ccc(NC(=O)Nc2nnc(SCC(=O)Nc3cccc(C)c3C)s2)cc1	x	11%	x	-3%	-2%[59 µM]	78%
NC(=O)c1cc(S(=O)(=O)N2CCOCC2)ccc1Sc1ccccc1N	15µM*	12%	4	-12%	-7%[0.501 µM]	10%
CN(C)c1ccc(N/C=C/C(=O)c2ccco2)cc1	1%	35µM*	u	u	7.1µM*	-38%
ClCc1csc(-c2ccc(Cl)cc2)n1	-15%	8%	7	52%	8%	140%
